# Measured values taken from publication PMC4336329 (PLoS ONE, 2015).
# Screen size: about 310,000 compounds; about 14,000 (4.5%) showed an effect of 50% or more. The effect is printed as a negative number. Shown is part of a subset that was picked to be rich in strong results.
# Molecular target: human ether-à-go-go-related gene (hERG) potassium channel (human, UniProt Q12809)
# Experiment: primary screen, population patch clamp on CHO cells stably expressing hERG; higher = less effect of the substance
# 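Also: peak tail current of the secondary pulse compared with the same well before compound.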
# Sequence of human ether-à-go-go-related gene (hERG) potassium channel (Q12809 whole entry, looked up): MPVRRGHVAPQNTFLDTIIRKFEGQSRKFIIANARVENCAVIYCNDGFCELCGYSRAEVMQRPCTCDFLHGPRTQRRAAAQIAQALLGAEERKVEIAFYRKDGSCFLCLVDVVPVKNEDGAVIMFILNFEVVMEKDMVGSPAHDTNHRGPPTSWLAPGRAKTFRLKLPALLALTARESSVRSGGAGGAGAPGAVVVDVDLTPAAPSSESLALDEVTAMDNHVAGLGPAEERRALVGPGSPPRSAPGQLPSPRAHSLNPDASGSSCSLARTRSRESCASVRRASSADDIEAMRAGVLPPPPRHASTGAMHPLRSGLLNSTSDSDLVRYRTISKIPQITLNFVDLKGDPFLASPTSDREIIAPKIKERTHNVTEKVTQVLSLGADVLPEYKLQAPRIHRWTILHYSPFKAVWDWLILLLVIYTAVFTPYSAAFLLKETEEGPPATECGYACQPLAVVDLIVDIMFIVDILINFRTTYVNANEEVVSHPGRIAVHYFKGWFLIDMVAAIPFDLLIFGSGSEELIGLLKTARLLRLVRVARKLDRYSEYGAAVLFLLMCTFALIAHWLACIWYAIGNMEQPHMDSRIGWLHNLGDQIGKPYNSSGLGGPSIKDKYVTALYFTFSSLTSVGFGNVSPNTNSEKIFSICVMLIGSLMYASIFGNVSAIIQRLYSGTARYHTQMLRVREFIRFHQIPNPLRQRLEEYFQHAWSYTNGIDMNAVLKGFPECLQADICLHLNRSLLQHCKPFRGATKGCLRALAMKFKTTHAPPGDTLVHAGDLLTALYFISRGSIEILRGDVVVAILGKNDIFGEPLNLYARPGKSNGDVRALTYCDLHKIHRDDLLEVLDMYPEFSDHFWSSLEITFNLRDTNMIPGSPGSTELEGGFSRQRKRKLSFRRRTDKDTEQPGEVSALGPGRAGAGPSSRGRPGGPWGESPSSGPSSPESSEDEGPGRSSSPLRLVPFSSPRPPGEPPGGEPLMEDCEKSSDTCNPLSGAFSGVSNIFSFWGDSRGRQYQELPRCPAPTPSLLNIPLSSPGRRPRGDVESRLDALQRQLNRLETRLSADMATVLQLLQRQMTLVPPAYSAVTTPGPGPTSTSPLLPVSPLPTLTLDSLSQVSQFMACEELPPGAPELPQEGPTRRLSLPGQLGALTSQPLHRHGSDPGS
row,SMILES,"hERG current change (%, negative = inhibition) at 10uM [%]"
1,CCOC(=O)CNC(=O)Cn1cnc2sc(C)c(S(=O)(=O)N3CCOCC3)c2c1=O,16.4
2,CCN(CC)S(=O)(=O)c1ccc(NCCCn2ccnc2)c([N+](=O)[O-])c1,-57.2
3,O=C(c1ccc(Oc2ccc([N+](=O)[O-])cc2)cc1)N1CCCCCC1,-25.5
4,COc1cc(CNc2ncc(-c3ccc(Br)cc3)n2C)cc(OC)c1OC.O=C(O)C(=O)O,-49.9
5,CCCC(c1nnnn1C(C)(C)CC)N1CCN(C2CCCC2)CC1.Cl (stereo not shown),-35.3
6,O=S(=O)(c1cccs1)N1CN(Cc2ccc(Cl)cc2)c2nc3ccccc3nc21,3.75
7,O=C(O)C(=O)O.O=C(c1ccc(F)cc1)N1CCN(C2CCC(c3ccccc3)CC2)CC1 (stereo not shown),-76
8,COc1ccc(OCC(=O)Nc2cc(-c3nn4c(C)nnc4s3)ccc2C)cc1,-4.85
9,CCCn1c(C)cs/c1=N\C(=S)Nc1ccccc1,12.8
10,CCn1c(SCC(=O)Nc2ccc3c(c2)OCO3)nc2c1c(=O)n(C)c(=O)n2C,-0.539
11,Cn1cccc1Cc1nnc(SCC(=O)Nc2ccccc2F)n1-c1ccc(F)cc1,-17.4
12,Cc1ccc(OCCCCN2CCCCC2)c(C)c1,-24.6
13,CN1CCN(C(=O)CCn2c(=O)c3cccn3c3cccnc32)CC1,8.62
14,CC(=O)Nc1cc(C(=O)N(C)Cc2ccco2)ccc1Sc1ccc(Cl)cc1,-66.7
15,CCCS(=O)(=O)N1CCN(Cc2ccc([N+](=O)[O-])cc2)CC1.O=C(O)C(=O)O,-51.9
16,CC(=O)N1CCN(C(=S)NCCc2ccccc2)CC1,-4.66
17,Br.COc1ccc(-c2csc(CCN3N=C(C)CC3=O)n2)cc1,12.7
18,CCN(CC)Cc1c(O)ccc2c([N+](=O)[O-])c(C)n(-c3ccc(OC)cc3)c12,-24.9
19,CC1=NN(Cc2ccccc2)C(=O)C1,-0.313
20,COc1ccccc1C1CC(c2ccccc2)=NN1S(=O)(=O)c1ccccc1 (stereo not shown),12
21,Cc1cc(Cn2nc(-c3ccccc3)cc2C(=O)NCc2cccc(C(F)(F)F)c2)on1,10.8
22,O=C(c1ccc([N+](=O)[O-])s1)N1CCN(c2ccccn2)CC1,-20.4

row,SMILES,"hERG current change (%, negative = inhibition) at 10uM [%]"
1,Cc1cccnc1NC(=O)c1cccc(S(=O)(=O)NCc2ccccc2)c1,-14.9
2,O=C(COc1ccc(Cl)cc1)NCCSCc1cccc(Cl)c1,-13.5
3,Cc1ccnc2nc(C(=O)OCCOc3cccc(Br)c3)nn12,-27.9
4,Cc1ccccc1C(=O)N=c1c(C#N)cc2c(=O)n3cccc(C)c3nc2n1Cc1ccco1,-46.2
5,CCc1ccc(-c2nc(CS(=O)CC(=O)NCc3ccco3)c(C)o2)cc1 (stereo not shown),1.94
6,COc1ccc(N2CCN(C(=S)NCc3ccccc3)CC2)cc1,15.3
7,Cc1cc(NC(=O)CCC(=O)N(Cc2ccccc2)C2(C(=O)NC3CCCCC3)CCCC2)no1,21.1
8,COc1ccc(/C(N)=N/OC(=O)/C=C/c2ccccc2)cc1,-37.2
9,CN(c1ccc(OCC(=O)NC2CCCC2)cc1)S(=O)(=O)c1cccs1,-80.6
10,COc1ccc(C2c3ccc4ccccc4c3Oc3ncn4nc(Cc5ccccc5)nc4c32)cc1OC (stereo not shown),13.2
11,CN(Cc1ccccc1)C(=O)c1cc2ccccc2o1,-23
12,CSc1ccc(CN2CCN(C(=O)c3ccc([N+](=O)[O-])cc3)CC2)cc1.O=C(O)C(=O)O,-77.2
13,CCN(CC)C(=O)CC(c1ccc(OC)cc1)c1c(O)cc(OC)cc1OC (stereo not shown),-1.57
14,O=C(CN(C1CCCCC1)S(=O)(=O)c1ccc(Cl)cc1)N1CCOCC1,-59.5
15,O=C(CN1CCN(Cc2cccc(F)c2)CC1)NCc1ccccc1,-10.4
16,COc1ccc(C(=O)N=c2sc3c(C)ccc(OC)c3n2C)cc1OC,7.38
17,O=C(O)CCC(=O)N1CCN(c2ncccc2C(F)(F)F)CC1,9.74
18,O=C(NCCc1ccccc1)c1cc(-c2ccccc2)c(N2CCOCC2)s1,3.07
19,CC(=O)c1c(C)[nH]c(C(=O)N2c3ccccc3CC2C)c1C (stereo not shown),5.33
20,CCOC(=O)c1ccc(CC2SC(N)=NC2=O)cc1 (stereo not shown),2.63
21,CNC(=S)Nc1cc(S(=O)(=O)Nc2cc(Cl)ccc2Cl)ccc1N1CCCC1,-12.4
22,Cc1ccccc1NC(=O)C1CCN(c2cnccn2)CC1,-14.7

row,SMILES,"hERG current change (%, negative = inhibition) at 10uM [%]"
1,COC(=O)[C@@H]1CCCN1C(=O)CCc1nnc(C2CCCCC2)o1,6.94
2,COc1ccc(C2CC(=O)C=C(NCC3CCCO3)C2)cc1 (stereo not shown),-9.1
3,Cc1ccc(-n2c(=O)[nH]c3c(C(N)=O)nc(-c4ccc(C)o4)nc32)cc1,14.7
4,OC1CCN(C(=S)NCCc2ccccc2)CC1,-0.627
5,C/C(=N\NS(=O)(=O)c1cccc([N+](=O)[O-])c1)c1cc2ccccc2o1,-2.61
6,O=C(c1cc([N+](=O)[O-])ccc1N1CCOCC1)N1CCN(c2ccc([N+](=O)[O-])cc2)CC1,-79.8
7,O=C1COc2ccc(S(=O)(=O)N3CCCCC3)cc2N1,20
8,O=C(O)c1ccccc1C(=O)NCCCn1ccnc1,18.4
9,C[C@H](NS(=O)(=O)c1ccc2c(c1)OCCCO2)C(=O)N1CCN(c2ccc(F)cc2)CC1,-34.8
10,COc1cccc(NC(=O)Cn2c(-c3cncs3)nc3ccccc32)c1,-23.9
11,CCCNS(=O)(=O)c1ccc(OCC(=O)N2CCN(Cc3ccc4c(c3)OCO4)CC2)cc1,-32
12,CCc1ccccc1NC(=O)CN1CCN(CC(=O)Nc2ccc(-c3ccccc3)cc2)CC1,-53.3
13,COc1ccc(CCNCc2ccc(OCc3ccccc3)cc2)cc1,-41.6
14,CC1CCN(c2ccc(C(=O)N3CCOCC3)cc2[N+](=O)[O-])CC1,-0.762
15,COc1ccc(OC)c(S(=O)(=O)N2Cc3ccccc3CC2C(=O)Nc2nccs2)c1 (stereo not shown),22.2
16,COc1ccc(-c2csc(NC(=O)c3c(OC)cccc3OC)n2)cc1,7.77
17,Cc1ccc(C(=O)NCC(=O)OCc2nnc(-c3ccccc3)o2)cc1,-31.6
18,COc1cccc(NC(=O)N(CCCN2CCOCC2)C(C)c2cc3ccccc3o2)c1 (stereo not shown),-62.5
19,CCN1CCN(CC(O)COC(c2ccccc2)c2ccccc2)CC1 (stereo not shown),-17.1
20,CCOc1cccc(CN2CCCC(C(=O)Nc3cccc(-n4cccn4)c3)C2)c1 (stereo not shown),-56.3
21,COc1cc(OC)cc(C(=O)Nc2cccc(NC(=O)c3ccccc3)c2)c1,-27.3
22,O=C(NNS(=O)(=O)c1ccc(CCCl)cc1)C(O)(c1ccccc1)c1ccccc1,-55.9

row,SMILES,"hERG current change (%, negative = inhibition) at 10uM [%]"
1,Cc1noc(C)c1CSCC(=O)Nc1nc2ccc(Oc3ccccc3)cc2s1,-13.6
2,COCCN(CC(=O)NCc1ccccc1)C(=O)CCC(=O)Nc1ccccn1,4.54
3,[2H]C([2H])(CCOS(N)(=O)=O)c1ccccc1,11.1
4,O=C(NC(NC(=O)c1c(F)cccc1F)c1ccc([N+](=O)[O-])cc1)c1c(F)cccc1F,-43.8
5,CCOc1ccccc1C1C(C#N)=C(N)Oc2cc(N)ccc21 (stereo not shown),-5.58
6,CCOC(=O)C1CCN(C(=O)Cn2cnc3sc(C)c(S(=O)(=O)N4CCC(C)CC4)c3c2=O)CC1,-67.9
7,Cc1ccc(S(=O)(=O)N(C)C)cc1NC(=O)c1ccc(OC(F)(F)F)cc1,-51.3
8,O=C(N/N=C/c1c(O)n(CCC2=CCCCC2)c(=S)[nH]c1=O)c1ccccc1,7.94
9,Cc1cc(C(=O)NC2CCN(Cc3ccccc3)CC2)n[nH]1,-19.8
10,O=C(Cc1cccs1)Nc1nc(-c2ccc(F)cc2F)cs1,-4.34
11,CCN(CC)CCN(C(=O)c1c(F)cccc1F)c1nc2cc(C)cc(C)c2s1.Cl,-11.1
12,CCN(CC)P(=O)(Nc1ccc([N+](=O)[O-])cc1)c1c(C)nn(CCC#N)c1NC(=O)c1ccc(Cl)cc1Cl (stereo not shown),3.17
13,Nn1c(Cc2ccccc2F)nnc1SCCOc1ccc(Cl)cc1,-14.1
14,CCOC(=O)CSc1nnc(-c2c[nH]c3ccccc23)n1CC,-10.3
15,CSc1ncccc1C(=O)N1CCN(S(=O)(=O)c2ccc3ccccc3c2)CC1,-34.9
16,O=C(CCC(=O)OCC(=O)c1ccc(-c2ccccc2)cc1)Nc1cccc(Cl)c1,1.65
17,N#Cc1ccc(NC(=O)CNc2cc(S(=O)(=O)N3CCOCC3)ccc2NCC2CCCO2)cc1 (stereo not shown),-70
18,COc1ccc(OC)c(CCNC(=O)Cn2ccc3cc(S(=O)(=O)N4CCCC4)ccc32)c1,-13.9
19,COc1cccc(OC)c1C(=O)N1CCN(Cc2ccc3c(c2)OCO3)CC1,-12
20,Nc1ccc2nc(SCC(=O)N3CCOCC3)sc2c1,17
21,CCN1CCCC1CNCc1ccc(Cl)cc1Cl.Cl (stereo not shown),-64.6
22,CC(=O)c1cnc2nc(SCc3ccccc3)nn2c1C,0.852
